Screening data (PubChem)
The list is not random: actives were taken first. Their share in the collection is about 2.4%.
Pol kappa inh-1: qHTS for Inhibitors of Polymerase Kappa | DNA polymerase kappa (Homo sapiens), Q9UBT6 | purified Pol kappa, fluorescent DNA synthesis assay, 10 min | Potency, µM (top dose mostly 107 µM), for inactives: at the top dose activity, negative = inhibition, actives largely listed as inhibitors | 400,000 compounds, 0.53% hits | AID 588579, 2011; further: potency means the concentration at half of the fitted maximal effect; on the % scale 0 is the no-effect control and ±100 the full control effect
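Kinetic fluorescence readout at 0 and 10 min followed reaction start with substrate at 50 nM final. Beforehand, enzyme (10 nM Pol kappa) stood 15 min with compound at room temperature; buffer-only wells were negative controls.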
FEN1 inhibitor: qHTS Assay for the Inhibitors of Human Flap endonuclease 1 (FEN1); P39748; Recombinant FEN1 flap cleavage, fluorescence, 15 min; Potency, µM (highest dose often 114 µM), for the others: at the top dose activity change, negative = inhibition, usual class: inhibitors; 390,000 compounds, 0.35% hits; further: potency means the concentration at half of the fitted maximal effect; on the % scale 0 is the no-effect control and ±100 the full control effect; nearly all actives have a fitted effect of over 65% in size
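Compounds are tested as a concentration series against 10 nM FEN1; after a 15 min room-temperature preincubation, 50 nM substrate starts cleavage, with plate reads at 0 and 15 min. Normalized responses are fitted by a Hill equation.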
WRN inhibitor: qHTS for Inhibitors of WRN Helicase | WRN helicase unwinding, fluorescent forked duplex, kinetic | Potency, µM (highest dose often 114 µM), for the others: top-dose activity change, negative = inhibition, most hits filed as inhibitors | 360,000 compounds, 0.46% hits | AID 651768, 2012; further: potency means the concentration at half of the fitted maximal effect; on the % scale 0 is the no-effect control and ±100 the full control effect; nearly all actives have a fitted effect of over 55% in size
Target sequence (Q14191 whole entry, looked up): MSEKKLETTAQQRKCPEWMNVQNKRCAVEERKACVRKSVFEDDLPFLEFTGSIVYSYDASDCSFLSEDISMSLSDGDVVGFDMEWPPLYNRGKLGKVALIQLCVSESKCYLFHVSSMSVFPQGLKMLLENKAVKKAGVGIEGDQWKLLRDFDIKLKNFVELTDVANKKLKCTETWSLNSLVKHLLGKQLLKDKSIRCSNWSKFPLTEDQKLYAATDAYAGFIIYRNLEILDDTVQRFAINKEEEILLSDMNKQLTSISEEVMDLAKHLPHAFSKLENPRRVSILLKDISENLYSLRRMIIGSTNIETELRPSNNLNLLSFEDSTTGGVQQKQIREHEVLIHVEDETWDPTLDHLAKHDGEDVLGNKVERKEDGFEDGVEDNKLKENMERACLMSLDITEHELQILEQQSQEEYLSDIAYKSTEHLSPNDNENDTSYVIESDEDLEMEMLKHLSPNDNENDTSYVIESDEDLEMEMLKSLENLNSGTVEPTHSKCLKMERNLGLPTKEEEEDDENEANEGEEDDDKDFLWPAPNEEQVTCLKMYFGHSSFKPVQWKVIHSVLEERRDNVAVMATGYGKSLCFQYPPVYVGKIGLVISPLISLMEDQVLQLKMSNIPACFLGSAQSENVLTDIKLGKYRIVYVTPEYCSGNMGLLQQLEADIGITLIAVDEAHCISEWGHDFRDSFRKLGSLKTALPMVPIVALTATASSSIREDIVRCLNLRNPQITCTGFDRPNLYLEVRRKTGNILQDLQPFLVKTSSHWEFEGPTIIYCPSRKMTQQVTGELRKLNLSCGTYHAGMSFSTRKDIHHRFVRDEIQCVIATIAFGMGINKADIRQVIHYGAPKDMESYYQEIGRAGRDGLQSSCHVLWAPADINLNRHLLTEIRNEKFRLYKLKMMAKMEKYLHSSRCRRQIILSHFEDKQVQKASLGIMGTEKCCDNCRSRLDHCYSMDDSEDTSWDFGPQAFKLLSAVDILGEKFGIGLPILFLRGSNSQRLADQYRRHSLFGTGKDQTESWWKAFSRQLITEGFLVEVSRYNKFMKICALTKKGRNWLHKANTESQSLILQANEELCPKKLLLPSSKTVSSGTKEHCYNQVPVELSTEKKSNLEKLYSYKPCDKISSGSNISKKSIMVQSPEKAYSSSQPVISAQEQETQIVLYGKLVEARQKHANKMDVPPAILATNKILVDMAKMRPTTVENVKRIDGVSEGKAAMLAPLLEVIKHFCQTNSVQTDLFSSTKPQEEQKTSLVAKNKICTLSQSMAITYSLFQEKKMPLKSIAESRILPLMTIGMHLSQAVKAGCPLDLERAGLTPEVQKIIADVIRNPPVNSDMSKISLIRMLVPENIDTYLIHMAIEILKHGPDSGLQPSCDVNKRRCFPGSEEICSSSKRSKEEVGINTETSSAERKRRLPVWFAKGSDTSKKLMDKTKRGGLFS
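Screening of the MLSMR collection measured strand separation of a quenched forked DNA duplex (100 nM) by 20 nM WRN with 2 mM ATP, all final. Compounds were preincubated with enzyme 15 min at room temperature.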
POLI inh: qHTS for Inhibitors of Polymerase Iota; Potency, µM (highest dose often 115 µM), without a hit: at the top dose activity, negative = inhibition, hits mostly inhibitors; 390,000 compounds, 1% hits; Pol iota fluorescent replication assay, 10 min; DNA polymerase iota (Homo sapiens), Q9UNA4; further: potency means the concentration at half of the fitted maximal effect
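Fluorescent replication assay read twice, at 0 min and 10 min after adding 50 nM (final) substrate. Enzyme (10 nM) and compounds were first incubated 15 min at room temperature; enzyme-free buffer wells were negative controls.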
Pol beta inh-1: qHTS Assay for Inhibitors of DNA Polymerase Beta | Potency, µM (series often up to 114 µM), without a hit: at the top dose activity change, negative = inhibition, usual class: inhibitors | Pol beta primer extension/strand displacement, fluorescence kinetic | 340,000 compounds, 1.3% hits; further: potency means the concentration at half of the fitted maximal effect; on the % scale 0 is the no-effect control and ±100 the full control effect
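Values derive from four-parameter Hill fits of normalized kinetic data: reads at 0 and 10 min following addition of 50 nM substrate to 10 nM Pol beta preincubated 15 min with compound.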
Pol eta inh-1: qHTS for Inhibitors of Polymerase Eta. recombinant Pol eta, fluorescent DNA replication assay. Potency, µM (titrated, usually from 114 µM), for the others: at the top dose activity change, negative = inhibition, most hits filed as inhibitors. 390,000 compounds, 1.2% hits. AID 588591, 2011; further: potency means the concentration at half of the fitted maximal effect; on the % scale 0 is the no-effect control and ±100 the full control effect
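Pol eta at 10 nM preincubated with compounds 15 min at room temperature; reaction started with fluorescent substrate (50 nM final) and read kinetically at 0 and 10 min.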
Pol beta inh-2: Inhibitors of DNA Polymerase Beta: Hit validation; shares compounds with Pol beta inh-1; Pol beta primer extension/strand displacement, fluorescence kinetic; Potency, µM, actives largely listed as inhibitors; 250 compounds, 87% hits; AID 540280, 2011; calls by dose curve; further: potency means the concentration at half of the fitted maximal effect
Klenow inh: Inhibitors of DNA Polymerase Beta: Hit Validation in Klenow Fragment Assay; shares compounds with Pol beta inh-1; activity change, negative = inhibition, % at 57.1 µM; AID 540300, 2011; Klenow exo- polymerase counter-screen, fluorescent DNA substrate; 250 tested, under 10 active
HIV RT counter: Inhibitors of DNA Polymerase Beta: Hit Validation in HIV-RT Assay; shares compounds with Pol beta inh-1; HIV-1 RT polymerase activity, counter-screen; activity % (negative = inhibition, positive = activation), % at 57.1 µM; 250 tested, under 10 active
POLB inh gel: Inhibitors of DNA Polymerase Beta: Hit Validation in Radiolabeled Extension Assay; radiolabeled primer extension gel assay, phosphorimager; 110 compounds, 91% hits; inhibition, % at 10 µM; shares compounds with Pol beta inh-1;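 active means inhibition at 10 µM of 30% or more; inconclusive means no clear call, values can overlap the other calls; inactive means inhibition at 10 µM under 30%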
PGK validate: qHTS for inhibitors of Phosphogylcerate Kinase: Hit Validation Screen; shares compounds with Pol kappa inh-1; Potency, µM (titrated, usually from 57.5 µM), for inactives: top-dose activity change, negative = inhibition, usual class: inhibitors; TbPGK coupled GAPDH assay, Kinase-Glo luminescence; 500 compounds, 79% hits; further: potency means the concentration at half of the fitted maximal effect; on the % scale 0 is the no-effect control and ±100 the full control effect; nearly all actives have a fitted effect of over 65% in size
Pol iota confirm: qHTS for Inhibitors of Polymerase Iota: Confirmatory Assay for Cherry-picked Compounds | shares compounds with Pol kappa inh-1 | Pol iota primer extension, TAMRA/BHQ fluorescence | Potency, µM, actives largely listed as inhibitors | 1,500 compounds, 77% hits; further: potency means the concentration at half of the fitted maximal effect
Pol kappa inh-2: qHTS for Inhibitors of Polymerase Kappa: Confirmatory Assay for Cherry-picked Compounds | shares compounds with Pol eta inh-1 | 920 compounds, 76% hits | Potency, µM, hits mostly inhibitors | purified Pol-kappa, fluorescent strand-displacement substrate; further: potency means the concentration at half of the fitted maximal effect
Pol eta inh-2: qHTS for Inhibitors of Polymerase Eta: Confirmatory Assay for Cherry-picked Compounds. shares compounds with Pol eta inh-1. Pol eta primer extension, TAMRA/BHQ fluorescence, 10 min. Potency, µM, actives largely listed as inhibitors. 2,600 compounds, 64% hits; further: potency means the concentration at half of the fitted maximal effect
* hit, by the source's call; u = inconclusive; x = not tested or not shown; [ ] = remark or other dose. Unless noted, the call rests on the fitted dose curve; in most records, active means well fitted curve in the direction sought with a large enough effect; inconclusive means small, poorly fitted or top-dose-only effect, or another doubt; inactive means no such curve, though single readings can be large; an effect the other way counts as inactive or inconclusive.

SMILES	Pol kappa inh-1	FEN1 inhibitor	WRN inhibitor	POLI inh	Pol beta inh-1	Pol eta inh-1	Pol beta inh-2	Klenow inh	HIV RT counter	POLB inh gel	Pol iota confirm	Pol eta inh-2	others
O=C(O)c1ccc(COc2ccccc2/C=C2\NC(=O)N(Cc3ccccc3)C2=O)cc1	-18%	u	-14%	29%	-5%	5%	x	x	x	x	x	x
CCCCCCc1cc2cc(-c3nnc(-c4ccccc4OC)o3)c(=O)oc2cc1O	20µM*	45µM*	45µM*	u	14µM*	8.9µM*	7.1*	-21	9	x	x	x	PGK validate=10µM*
O=C(Cc1ccc(S(=O)(=O)N2CCOCC2)s1)Nc1nc2c(s1)CCCC2	18µM*	u	35µM*	u	7.1µM*	4µM*	28*	-36	28	99*	34*	30*	Pol kappa inh-2=21*
Cc1ccc(/C=N/n2c(C)cc(C)c(C#N)c2=O)o1	-1%	-2%	-3%	2%	-1%	-16%	x	x	x	x	x	x
CC(C)c1nc(N2CCN(C(=O)c3ccccc3)CC2)c(C#N)c2c1COC(C)(C)C2	-9%	-19%	5%	u	-2%	-6%	x	x	x	x	x	x
COC(=O)c1ccccc1NC(=O)c1ccc2nccnc2c1	u	-16%	-28%	u	3.2µM*	32µM*	35*	-27	39	x	x	u
CCN1C(=NCCc2cccs2)N[C@@H](CCc2ccccc2)[C@H](C(=O)NCCc2cccs2)[C@H]1C	x	x	x	x	31%	x	x	x	x	x	x	x
CC1=NN(c2ccc(C)c(C)c2)C(=O)/C1=C\C=C\c1ccc([N+](=O)[O-])o1	50µM*	-29%	4%[11.6 µM]	11µM*	7.1µM*	40µM*	32*	-19	17	99*	42*	54*
